# Cav3 T inh = inhibitors of human Cav3.2 T-type calcium channel | O95180 | Cav3.2-expressing cells, Fluo-4 calcium fluorescence FDSS; hits give low values | B-score at 10 µM | hit rate 4% among 100,000;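 active means single-dose well whose peak fluorescence ratio is a statistical outlier from its plate by either plate-standardised score or position-corrected B-score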
# CYP2C19 inhib = inhibitors of human CYP2C19; hit rate 21% among 96,000; inhibition, % at 5 µM; CYP2C19 Supersomes, luciferin-H EGE luminescence, 30 min; P33261;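 active means CYP2C19 inhibition above a set limit at 5 µM in the primary screen, cut at about 50% in these data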;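 further: plate controls were negative control wells for no effect and 2.5 mM tranylcypromine positive control for full effect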
# CYP2C19 act = activators of human cytochrome P450 2C19 | P33261 | recombinant CYP2C19, luciferin-H EGE luminescence; hits give high values; 0 = fully inhibited enzyme, 1 = untreated enzyme | activation factor at 5 µM | 96,000 tested, under 10 active | AID 1025;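 active means activation factor of at least 2 at 5 µM in the primary screen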;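 further: 0 = wells with 2.5 mM tranylcypromine and 1 = vehicle-only wells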
# CYP2C9 inhib = human CYP2C9 inhibition. hit rate 20% among 96,000. CYP2C9 Supersomes, luciferin-H conversion, luminescence. inhibition, % at 5 µM. P11712;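 active means blocking of liver enzyme CYP2C9 beyond about 50% at 5 µM, limit read from the data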
# Target sequence (P11712 whole entry, looked up): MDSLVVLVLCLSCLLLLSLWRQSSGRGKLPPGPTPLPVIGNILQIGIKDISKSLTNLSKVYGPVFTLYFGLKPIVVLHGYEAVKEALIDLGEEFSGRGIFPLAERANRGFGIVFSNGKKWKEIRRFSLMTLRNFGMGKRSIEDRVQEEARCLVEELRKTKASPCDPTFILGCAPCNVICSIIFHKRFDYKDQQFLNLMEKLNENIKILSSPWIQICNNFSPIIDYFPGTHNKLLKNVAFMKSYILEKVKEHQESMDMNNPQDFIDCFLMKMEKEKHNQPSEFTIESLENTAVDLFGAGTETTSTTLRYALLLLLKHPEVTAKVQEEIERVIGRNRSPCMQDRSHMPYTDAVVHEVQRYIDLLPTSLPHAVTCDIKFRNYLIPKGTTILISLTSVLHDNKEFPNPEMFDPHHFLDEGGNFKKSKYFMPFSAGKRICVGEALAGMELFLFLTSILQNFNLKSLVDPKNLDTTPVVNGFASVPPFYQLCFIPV
# CYP2C9 activ = activators of human CYP2C9 | activation factor at 5 µM | hit rate 1.4% among 96,000 | recombinant CYP2C9, luciferin-H conversion, luminescence; hits give high values; factor 1 = untreated enzyme, 0 = blocked;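 active means activation factor of 2 or more for CYP2C9 at a 5 µM dose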;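 further: 0 = sulfaphenazole-blocked wells and 1 = vehicle-only wells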
# * hit, by the source's call; / = no result shown. A selection: hits, their analogues and other compounds. The true share with any hit is near 27%.
SMILES,Cav3 T inh,CYP2C19 inhib,CYP2C19 act,CYP2C9 inhib,CYP2C9 activ
CC(C)CN1C(=S)SC(C)(C)C1n1oc(=O)n(-c2ccc(Cl)cc2)c1=O (stereo not given),-4.07*,66.2*,0.3,88.0*,0.1
C=CCc1c(C)nc(SC)nc1Nc1ccc(C)cc1,-2.57,6.5,0.9,5.0,0.9
Cc1ccc(C(=O)c2coc3c2C(=O)C(=O)c2ccccc2-3)cc1,-2.85,46.4,0.5,72.2*,0.3
CCN(CC)S(=O)(=O)c1ccc2c(c1)nc(CCC(=O)Nc1ccccc1Cc1ccccc1)n2CC,-4.42*,77.1*,0.2,99.9*,0
COc1ccc(OC)c(Nc2cc(C)nc3ccccc23)c1,-0.0948,55.9*,0.4,49.6,0.5
CCN(CC)C(=O)CSc1nnc(CCCCCNC(=O)OC(C)(C)C)o1,-0.0797,0.7,1,28.5,0.7
CCOC(=O)c1c(-c2ccccc2)nnn1-c1nc(OCC)nc(N2CCCCC2)n1,-7.63*,88.2*,0.1,59.9*,0.4
CCc1ccccc1OCC(=O)NC1CCCC1,0.516,92.9*,0.1,35.9,0.6
O=C(/C=C/c1cccs1)N1CCC2(CC1)Oc1ccc(Cl)cc1C(=O)C21CC(c2ccccc2)=NO1 (stereo not given),-1.63,/,/,/,/
COc1ccc(Cn2c(CCC(=O)NCc3ccco3)nc3cccnc32)cc1,-1.02,28.8,0.7,26.5,0.7
C/C(CCc1ccc2c(c1)OCO2)=N\N=C1\NC(=O)CC(C(=O)Nc2ccccc2)S1 (stereo not given),-3.78,22.1,0.8,67.8*,0.3
CCC1c2ccc(C)n2CCN1C(=O)Nc1ccc(F)cc1 (stereo not given),-0.37,27.7,0.7,15.1,0.8
COc1cccc(C(=O)NCc2ccc(-c3nc4ccccc4s3)cc2)c1,-0.71,38.6,0.6,81.5*,0.2
CCc1cc2c(=O)c(-c3cnn(-c4ccccc4)c3)c(C)oc2c(CN2CCCCC2)c1O,-1.88,46.5,0.5,27.7,0.7
C/C(=N\S(=O)(=O)c1ccc(C)cc1)N1CCN(S(=O)(=O)c2ccccc2)C1C(C)C (stereo not given),-0.284,78.4*,0.2,-135.9,2.4*
CC1(C)NC(=O)N(CC(O)CNC23CC4CC(CC(C4)C2)C3)C1=O (stereo not given),-0.342,7.0,0.9,6.3,0.9
C#CCn1c(S(=O)(=O)Cc2ccccc2Cl)nc(-c2ccccc2)c1-c1ccccc1,-7.21*,12.6,0.9,-4.6,1
O=C(NCCC1=CCCCC1)C1CC(=O)N(C2CCCCCC2)C1 (stereo not given),0.892,51.8*,0.5,57.4*,0.4
c1ccc2[nH]c(SN3CCOCC3)nc2c1,-0.00722,-16.6,1.2,-11.5,1.1
CC(=C1C2C=CC1C1C(=O)NC(=O)C21)c1ccccc1 (stereo not given),0.304,79.4*,0.2,-17.7,1.2
CN(CC(=O)N1CCc2ccccc2C1)S(=O)(=O)c1ccc2c(c1)c(=O)n(C)c(=O)n2C,/,-17.0,1.2,12.4,0.9
CCC(C)(C)n1nnnc1C(c1ccc(O)c(OC)c1)N1CCc2ccccc2C1 (stereo not given),0.0965,31.7,0.7,32.9,0.7
O=C(CCCCn1c(=O)c2ccccc2n(CC(=O)Nc2ccccc2)c1=O)NCc1ccco1,/,-2.8,1,46.5,0.5
CCn1c(SCC(=O)Nc2sc(C)c(C)c2C#N)nnc1C(C)C,0.472,97.7*,0,91.0*,0.1
CCOC(=O)C(NC(=O)c1ccccc1)(Nc1nnc(C)s1)C(F)(F)F (stereo not given),1.09,/,/,/,/
SMILES,Cav3 T inh,CYP2C19 inhib,CYP2C19 act,CYP2C9 inhib,CYP2C9 activ
COc1cccc(C(=O)Cn2c(=O)n(CC3CCCO3)c(=O)c3ccccc32)c1 (stereo not given),/,19.1,0.8,42.1,0.6
Nc1cc2c(cc1C(=O)c1ccc(Cl)cc1)OCCO2,-1.02,60.9*,0.4,70.3*,0.3
COc1ccc(NC(=O)CSc2nc3ccccc3c(=O)n2CCNC(C)=O)cc1,0.999,93.7*,0.1,58.5*,0.4
O=C(O)C1CSC2(CCN(Cc3ccccc3)CC2)N1 (stereo not given),0.0401,/,/,/,/
CCC(CC)C(=O)NCCc1ccc(S(N)(=O)=O)cc1,-0.1,-14.3,1.1,49.0,0.5
CCN1C(=O)N(c2ccc(Cl)cc2)C(C)=CC1(C)C,0.922,25.8,0.7,10.6,0.9
O=C(c1ccccc1)c1ccc(OCCCN2CCCCC2)cc1,0.217,-18.4,1.2,-5.7,1.1
O=C(CSc1nc2ccccc2c(=O)[nH]1)N1CCN(S(=O)(=O)c2ccccc2)CC1,-0.594,16.1,0.8,21.8,0.8
CCCc1cc(C(=O)NCc2ccc(OC)cc2)no1,0.713,65.1*,0.3,18.8,0.8
COC(=O)C1CCN(C(=O)c2cc(OC)c(OC)c(OC)c2)CC1,0.166,41.6,0.6,-15.0,1.1
COc1ccc(-c2noc(CCC(=O)Nc3ccc4c(c3)OCCO4)n2)cc1,-0.326,65.6*,0.3,76.2*,0.2
COc1cc(CNn2nnnc2N)cc(Br)c1OCC(=O)NC(C)(C)C,-0.00127,12.2,0.9,6.2,0.9
COc1cccc(OCc2nnc(SCC(=O)NCc3ccco3)n2CCc2ccccc2)c1,-7.58*,88.1*,0.1,90.8*,0.1
CCOc1ccccc1NC(=O)CCS(=O)(=O)c1cccc2nonc12,-1.51,67.2*,0.3,8.2,0.9
CCCOc1ccc(-c2nnc(-c3cccs3)o2)cc1,-0.201,/,/,/,/
COc1ccc(C(C(=O)NC2CCCCC2)N(C(=O)c2cccs2)c2ccc3c(c2)OCO3)cc1 (stereo not given),-0.0858,25.5,0.7,53.4*,0.5
CCOC(=O)C1CCCN(C(=O)C(C)Oc2ccc(Cl)cc2Cl)C1 (stereo not given),-0.985,39.6,0.6,51.0*,0.5
CCOCCCNC(=S)NCCNc1nc2c(C)cccc2cc1C#N,-1.14,34.7,0.7,-33.9,1.3
O=C(CSc1nc(-c2ccccc2)cc(=O)[nH]1)NCc1ccc2c(c1)OCO2,0.483,-4.7,1,96.1*,0
CC(OC(=O)c1nsc(Cl)c1Cl)C(=O)NCc1ccc2c(c1)OCO2 (stereo not given),-1.62,31.0,0.7,92.3*,0.1
Cn1nc(C(=O)Nc2nc3ccc(S(C)(=O)=O)cc3s2)ccc1=O,/,-5.7,1.1,26.0,0.7
O=C(CN1C(=O)C2CC=CCC2C1=O)Nc1nc2ccccc2[nH]1 (stereo not given),-0.0673,-4.7,1,1.7,1
Cc1occc1C(=O)N1CCN(c2ncccn2)CC1,-0.255,11.5,0.9,10.2,0.9
CCCCNC(=O)c1sc(=S)n2c1[nH]c(=O)c1ccccc12,-3.13,18.2,0.8,93.6*,0.1
COC(=O)C1=C(C)OC(N)=C(C#N)C1C1CCCCC1 (stereo not given),0.497,77.7*,0.2,53.6*,0.5
CC(C)CC(=O)NC(=S)Nc1ccccc1C(=O)Nc1ccccc1,1.28,33.0,0.7,27.3,0.7
Cn1c(NC(=O)c2ccccc2NC(=O)C(C)(C)C)nc2ccccc21,/,-13.7,1.1,8.4,0.9
C[C@@H]1CN(CCCn2c3ccccc3c3ccccc32)C[C@H](C)N1,0.311,/,/,/,/

# From PubChem
